Reference: PubChem BioAssay (Tox21)
Records with an inconclusive call do not appear. Entries that show only a call come without a potency. Calls of active or inactive are those of the source. The call rests on the fitted dose curve; in most records, active means well fitted activation curve with a large enough effect in the repeat runs; inconclusive means weak or mixed curves; inactive means flat fitted curve, though single readings scatter.

Each compound was assayed against Nuclear receptor subfamily 1 group I member 2 (Homo sapiens) (UniProt O75469) (assay: Human pregnane X receptor (PXR) activation by small molecules, qHTS assay (AID 1346985; further: nearly all actives have a fitted effect of over 40% in size)). Conditions: DPX-2 HepG2 CYP3A4-luciferase, 24 h; series mostly up to 38.3 µM.
How it was run: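 DPX-2 cells (HepG2 co-transfected with a PXR response element and a CYP3A4-promoter luciferase construct) were seeded at 2,000 per well, rested 5 hr at 37C, then exposed to DMSO-dissolved compounds for 24 hr. Activation was read as luciferase luminescence.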
Potency means the concentration at half of the fitted maximal effect.

| Compound | Potency |
| --- | --- |
| CO[C@H](C(=O)[C@@H](O)[C@@H](C)O)C1Cc2cc3cc(O[C@H]4C[C@@H](O[C@H]5C[C@@H](O)[C@H](O)[C@@H](C)O5)[C@@H](O)[C@@H](C)O4)c(C)c(O)c3c(O)c2C(=O)[C@H]1O[C@H]1C[C@@H](O[C@H]2C[C@@H](O[C@H]3C[C@](C)(O)[C@H](O)[C@@H](C)O3)[C@H](O)[C@@H](C)O2)[C@H](O)[C@@H](C)O1 (stereo partly specified) | inactive |
| CC(C)OC(=O)Nc1ccc2nc(-c3cscn3)[nH]c2c1 | 5.01 µM (active) |
| C=C(Nc1ccc(OCC)cc1)Nc1ccc(OCC)cc1 | inactive |
| Nc1nc(/C(=C/CC(=O)O)C(=O)N[C@@H]2C(=O)N3C(C(=O)O)=CCS[C@H]23)cs1 | inactive |
| NC(N)=NCC1COC2(CCCCC2)O1 (stereo unspecified) | inactive |
| CCCCCCOC(=O)c1cccnc1 | inactive |
| CC[C@H]1OC(=O)C[C@@H](O)[C@H](C)[C@@H](O[C@@H]2O[C@H](C)[C@@H](O)[C@H](N(C)C)[C@H]2O)[C@@H](CCN2C[C@H](C)C[C@H](C)C2)C[C@@H](C)C(=O)/C=C/C(C)=C/[C@@H]1CO[C@@H]1O[C@H](C)[C@@H](O)[C@@H](OC)[C@H]1OC | inactive |
| C=N[C@@H](C(=O)N[C@@H]1C(=O)N2[C@@H]1SC(C)(C)[C@@H]2C(=O)O)c1ccccc1 | inactive |
| CC(C)(COP(=O)(O)OP(=O)(O)OC[C@H]1O[C@@H](n2cnc3c(N)ncnc32)[C@H](O)[C@@H]1OP(=O)(O)O)C(O)C(=O)NCCC(=O)NCCS (stereo partly specified) | inactive |
| CO/N=C(\C(=O)N[C@@H]1C(=O)N2C(C(=O)O)=C(CSc3nc(C)c(CC(=O)O)s3)CS[C@H]12)c1csc(N)n1 | inactive |
| C=CCN1C(=O)C(CC(C)C)NC1=S (stereo unspecified) | inactive |
| COc1ccc(/C=C/C(=O)O)cc1 | inactive |
| CCC1OC(=O)C[C@@H](O)[C@H](C)[C@@H](O[C@@H]2O[C@H](C)C[C@H](N(C)C)[C@H]2O)[C@@H](CC=O)C[C@@H](C)C(=O)/C=C/[C@]2(C)OC2C1C (stereo partly specified) | inactive |
| CC(=O)Nc1ccc(OC(C)=O)cc1 | inactive |
| O=C(O)[C@H]1CN(C/C=C/P(=O)(O)O)CCN1 | inactive |
| CC1=C(/C=C/C(C)=C/C=C/C(C)=C/C=C/C=C(C)/C=C/C=C(C)/C=C/C2=C(C)CCCC2(C)C)C(C)(C)CCC1 | inactive |
| COc1cc2c(cc1O)CCN[C@]21CS[C@@H]2c3c(OC(C)=O)c(C)c4c(c3[C@H](COC1=O)N1[C@@H]2[C@H]2c3c(cc(C)c(OC)c3O)C[C@@H]([C@@H]1O)N2C)OCO4 | inactive |
| Cc1ccc(C(C)(C)c2ccc(C)cc2)cc1 | inactive |

| Compound | Potency |
| --- | --- |
| Cc1cc(C(=O)NCCc2ccc(S(=O)(=O)NC(=O)NN3CCCCCC3)cc2)no1 | inactive |
| C[Se]CC[C@H](N)C(=O)O | inactive |
| COC(=O)C(CN)c1c[nH]c2ccc(OC)cc12 (stereo unspecified) | inactive |
| O=C(O)CCCC/C=C(\c1ccccc1)c1cccnc1 | inactive |
| O=C[C@H](O)[C@@H](O)[C@@H](O)[C@H](O)CO | inactive |
| Cc1cc(=O)c(C(=O)N[C@@H](C(=O)N[C@@H]2C(=O)N3C(C(=O)O)=C(CSc4nnnn4C)CS[C@H]23)c2ccc(O)cc2)c[nH]1 | inactive |
| COc1ccc(/C=N/NC(=O)c2ccncc2)c(C(=O)O)c1OC | inactive |
| CC[C@@H](C)[C@H](N)C(=O)O | inactive |
| CCc1cn([C@H]2C[C@H](O)[C@@H](CO)O2)c(=O)[nH]c1=O | inactive |
| CO/N=C(\C(=O)N[C@@H]1C(=O)N2C(C(=O)[O-])=C(C[n+]3cccc4c3CCC4)CS[C@H]12)c1csc(N)n1 | inactive |
| C=C1[C@H](CO)[C@@H](O)C[C@@H]1n1cnc2c(=O)[nH]c(N)nc21 | inactive |
| Cc1cc(CC(C)CC(C)(C)C)n(O)c(=O)c1 (stereo unspecified) (tested in a mixture with another compound) | 25.1 µM (active) |
| CCN(CC)CC#CCOC(=O)C(O)(c1ccccc1)C1CCCCC1 (stereo unspecified) | 17.8 µM (active) |
| NCCO/C=C/[C@H](N)C(=O)O | inactive |
| NC[C@@H]1CC[C@@H](N)[C@@H](O[C@H]2[C@H](O)[C@@H](O[C@H]3O[C@H](CO)[C@@H](O)[C@H](N)[C@H]3O)[C@H](N)C[C@@H]2N)O1 | inactive |
| OCCCNc1ccccc1 | inactive |
| Cc1c(O)c(=O)ccn1C | inactive |
| CCCCCCCCCCCCCCCC(=O)OC[C@H](COP(=O)([O-])OCC[N+](C)(C)C)OC(=O)CCCCCCCCCCCCCCC | inactive |
